Test results: the supplement of paper PMC11219838
A number with no mark means an inactive call.

Key:
Conditions in all cases: 60 µM; 5 days; temperature: 20 °C
Meloidogyne hapla J2 = assay: proportion of mobile M. hapla J2 relative to DMSO control (fraction of DMSO control); higher = more viable, less nematicidal, active = 0.7 or less
Outline: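 Sealed 96-well plates, each well holding around 25 M. hapla J2 in distilled water with compound pinned to 60 µM final (0.6% v/v DMSO), were shaken at 200 rpm for 5 days at 20 °C. Then 2 µL of 1 M NaOH was added to each well. Microscope-scored mobility was normalised to the mean of DMSO-only wells from the same plate. Eight such wells were on each plate, and the two biological replicates were averaged.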

[1] = test system: Caenorhabditis elegans dauer (daf-2(e1370)); assay: proportion of mobile C. elegans dauer larvae relative to DMSO control (fraction of DMSO control); higher = more viable, less nematicidal, active = 0.63 or less; extreme values may be limits of the assay
Outline: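 Compound was added by pinning to 60 µM final, giving 0.6% v/v DMSO, in 96-well plates containing about 20 C. elegans dauers per well in liquid NGM. These dauers came from synchronized larvae held on MYOB plates with E. coli OP50 for 48 h at 25 °C. Plates were sealed and shaken at 200 rpm at 20 °C for 5 days. Under a dissection microscope, the proportion of mobile worms was scored relative to DMSO wells, and two biological replicates were averaged.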

Ditylenchus dipsaci = assay: proportion of mobile D. dipsaci (mixed stage) relative to DMSO control (fraction of DMSO control); higher = more viable, less nematicidal, active = 0.86 or less; extreme values may be limits of the assay
Outline: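 Mobility, expressed relative to DMSO controls, is the mean of two biological replicates. The test organisms were D. dipsaci grown on pea plants in Gamborg B-5 agar and extracted into water by filter funnel, with about 20 added per well of a 96-well plate in distilled water. Compound was pinned to 60 µM final (0.6% v/v DMSO), plates were sealed and shaken at 200 rpm for 5 days at 20 °C, and mobile worms were scored under a microscope once 2 µL 1 M NaOH had been added.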

SMILES | proportion of mobile M. hapla J2 (Meloidogyne hapla J2) | proportion of mobile C. elegans dauer larvae [1] | proportion of mobile D. dipsaci (Ditylenchus dipsaci)
Cc1ccc(C)c(-c2nc(-c3ccc(Cl)cc3)no2)c1 | 0.93 | 1 | 1
CCOc1cc(-c2nc(-c3ccc(C)nc3OC)no2)cc(OCC)c1OCC | 0.628 (active) | 1 | 1
O=C(CSc1nnc(-c2cccc3ccccc23)o1)Nc1cccc(F)c1 | 0.999 | 1 | 1
COc1cccc(-c2noc(-c3ccc(C)cc3Cl)n2)c1 | 1 | 1 | 1
O=C(CSc1nnc(-c2ccccc2Cl)o1)c1ccc2c(c1)CCCC2 | 0.914 | 1 | 1
COC(=O)c1ccc(Cl)c(NC(=O)CSc2nnc(-c3ccc(Cl)cc3)o2)c1 | 0.77 | 1 | 1
Cc1cc(OCc2nc(-c3ccncc3)no2)ccc1Cl | 0.921 | 1 | 1
O=C(CSc1nnc(-c2ccccc2)o1)N1CCc2ccccc21 | 0.993 | 1 | 1
Fc1ccc(OCc2nc(-c3ccc(Br)cc3)no2)cc1 | 0.95 | 1 | 1
Fc1ccc(-c2noc(-c3ccc(F)cc3)n2)cc1 | 1.01 | 1 | 1
COc1ccc(-c2noc(COc3ccc(C4CCCCC4)cc3)n2)cc1 | 0.62 (active) | 1 | 1
Cc1ccc(SCc2nc(-c3cccnc3)no2)cc1 | 1.1 | 0.75 | 
CCOc1cc(C#N)ccc1OCc1nc(-c2cccs2)no1 | 1.07 | 1 | 1
Cc1cccc(OCc2nc(-c3ccncc3)no2)c1C | 0.937 | 1 | 1
Cc1ccccc1-c1nc(-c2ccc3c(c2)OCO3)no1 | 0.848 | 1 | 0.933
COc1ccccc1-c1nnc(SCc2ccccc2C)o1 | 0.929 | 1 | 1
COc1ccccc1-c1nc(-c2ccccc2Cl)no1 | 0.899 | 1 | 1

SMILES | proportion of mobile M. hapla J2 (Meloidogyne hapla J2) | proportion of mobile C. elegans dauer larvae [1] | proportion of mobile D. dipsaci (Ditylenchus dipsaci)
Cc1cc(OCc2nc(-c3ccncc3)no2)c(C)c(C)c1Br | 1.06 | 1 | 1
CC(C)Oc1ccc(-c2nc(-c3ccccn3)no2)cc1 | 0.943 | 0.0263 (active) | 1
CCCSc1nnc(-c2ccc(Cl)cc2Cl)o1 | 0.991 | 0.143 (active) | 1
COc1ccccc1-c1noc(-c2ccccc2F)n1 | 0.91 | 1 | 1
CCCOc1ccc(-c2ccc(-c3nc(-c4cccnc4)no3)cc2)cc1 | 1.02 | 1 | 1
COc1ccc(-c2noc(COc3ccc(F)cc3)n2)cc1 | 0.891 | 1 | 1
Cc1ccccc1OCc1nc(-c2ccc(Cl)cc2)no1 | 1.04 | 1 | 1
COc1cccc(-c2nnc(SCc3ccccc3)o2)c1 | 0.985 | 1 | 1
c1ccc(COc2cccc(-c3nc(-c4cccnc4)no3)c2)cc1 | 0.854 | 1 | 1
Cc1ccccc1-c1nc(-c2cccc(NC(=O)c3cccs3)c2)no1 | 0.959 | 1 | 1
Clc1ccc(OCc2nc(-c3cccs3)no2)cc1 | 0.923 | 1 | 1
COc1ccc(-c2noc(-c3cc(C)ccc3C)n2)cc1 | 0.916 | 1 | 1
O=C(c1ccccc1-c1nc(-c2ccccc2Cl)no1)N1CCCC1 | 0.947 | 1 | 1
Cc1ccc(-c2noc(COc3ccc(Cl)c(C)c3)n2)cc1 | 0.905 | 1 | 1
Cc1cccc(-c2noc(COc3ccc(C)c(C)c3)n2)c1 | 1.04 | 1 | 1
Brc1ccc(-c2noc(-c3ccc(Br)o3)n2)o1 | 0.949 | 1 | 1
O=C(CSc1nnc(-c2ccncc2)o1)Nc1cc(C(F)(F)F)ccc1Cl | 0.841 | 1 | 1
